Measured values as given in PubChem BioAssay (NCI).
The panel holds about 83,000 compounds, 20% with a hit somewhere; the sample as a whole holds those more often.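 Results are percent growth after 48 hours of single-concentration exposure. 100 means growth as in untreated cells, lower positive values show inhibition; negative values down to -100 show cell death.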 Calls of active or inactive are those of the source.

Each compound was assayed on M14 melanoma (assay: NCI-60 one-dose screen, 48 h (100 = growth as untreated, 0 = no growth, -100 = all killed)). Conditions: 10 µM unless noted.
Method: Growth inhibition of the M14 human tumor cell line is measured as a screen for anti-cancer activity. Cells are grown in 96 well plates and exposed to the test compound for 48 hours. Compounds are tested at a single concentration, which is 10^-5 M for most compounds. The reported endpoint is percent growth (GI% or GIPRCNT), where numbers from 0 - 100% represent growth inhibition, and numbers from -100% - 0 represent cell death. For example, a value of 40 represents 60% growth inhibition. A value of 0 means no net growth occurred over the course of the experiment. A value of -40 indicates 40% of cells at the beginning of the experiment died by the end of the experiment. A value of -100 means all cells are dead at the end of the experiment.
NCI-60 Human Tumor Cell Lines Screen was performed using the standard one-dose NCI protocol, which is described in more detail at https://dtp.cancer.gov/discovery_development/nci-60/default.htm.
Compounds with GIPRCNT values below 10 were considered active. Activity score was based on GIPRCNT using the following formula: […]
Score is 0 for GIPRCNT values of 100 or above, 50 for GIPRCNT values of 0, and 100 for GIPRCNT values of -100.

Compound	growth
COc1ccc(C2CC(c3ccc(Nc4nc(NCCO)nc(Nc5ccc(Cl)cc5)n4)cc3)=Nc3c(N)nc(N)nc3N2)cc1 (stereo not given)	94.7% (inactive)
COc1ccc([C@H]2[C@H](O)C(=O)N2c2cc(OC)c(OC)c(OC)c2)cc1Cl	10.3% (inactive)
O=C(CSc1nnc(-c2cccs2)n1-c1ccccc1)Nc1ccc(F)cc1	99.2% (inactive)
COc1ccc(CCN2C(=O)/C(=C/c3nc(CO)cs3)SC2=S)cc1	85.3% (inactive)
C=CCn1c(SCC(=O)Nc2cccc(C(=O)/C=C/c3ccc(C)cc3)c2)nc2ccccc2c1=O	96.7% (inactive)
Cc1cc(O)c2c(c1)C(=O)C(c1c(C)cc3c(c1O)C(=O)C=CC3=O)=CC2=O	93.1% (inactive)
CCc1ccc(NC(=O)N[C@@H](Cc2cccc(C)c2)C(=O)N[C@@H]2C(=O)N3CCC[C@H]3C(=O)N3CCCC[C@H]3C(=O)N[C@@H](CO)C(=O)N3C[C@H](C)C[C@H]3C(=O)O[C@H]2C)c(F)c1	23.7% (inactive)
O=C1Nc2cc(OC(F)(F)F)ccc2Oc2ccc(-c3ccnc(N4CCNCC4)c3)cc21	-90.5% (active)
COc1ccc(Cn2cc3c(c2-c2cc(OC)c(OC)c(OC)c2)CCCc2cnoc2-3)cc1	2.98% (active)
O=c1cc(-c2ccccc2)nc2sc(-c3c[nH]c4ccc(Br)cc34)nn12	105% (inactive)
COc1ccc(-c2nnc(SCc3ccc(O)c4ncccc34)n2-c2ccccc2)cc1	-13.5% (active)
COc1cc2cc(Oc3ccc(NC(=O)Nc4cccc(C(F)(F)F)c4)cc3)c(C)nc2cc1OCCN(C)C	107% (inactive)
Cn1cc(-c2nnc(N)nc2-c2cn(C)c3ccc(F)cc23)c2cc(F)ccc21	101% (inactive)
Cc1cccc(NC(c2cc3cccc4ccc5cccc2c5c43)c2nnnn2C(C)(C)C)c1C (stereo not given)	94.4% (inactive)
Cc1ccccc1/C=C/c1nn2c(-c3ccoc3C)nnc2s1	99% (inactive)
CC(C)=CCc1c2c(c(O)c3c1O[C@]14C(=C[C@@H]5C[C@H]1C(C)(C)O[C@@]4(C/C=C(/C)C(=O)O)C5=O)C3=O)CC(O)C(C)(C)O2 (stereo not given in full)	-24.8% (active)
COc1ccc(/C=N/Nc2nc(Nc3ccccc3)nc(Nc3ccc(S(N)(=O)=O)cc3)n2)cc1	74.9% (inactive)
O=C1c2cc(Br)ccc2-n2c1nc1cc(Br)ccc1c2=O	72.2% (inactive)
Cc1cc(NS(=O)(=O)c2ccc(-c3cnc(C4CC4)o3)cc2)ccc1I	24.6% (inactive)
COc1ccc(/C=C/C(=O)c2nnn(-c3ccc(Br)cc3)c2C)cc1OC	60.4% (inactive)

Compound	growth
CN(c1ccc(Br)cc1)S(=O)(=O)c1ccc(-c2cnc(C3CC3)o2)cc1	8.2% (active)
Oc1ccc(CSc2nnc(-c3ccc(Cl)cc3)o2)c2cccnc12	9.55% (active)
N#C/C(=C\c1ccc(-c2ccc(F)cc2)o1)C(=O)Nc1ncc(Cc2ccc(Cl)cc2Cl)s1	2.18% (active)
CC1CCN(S(=O)(=O)c2ncsc2-c2ccccc2)CC1	83.5% (inactive)
COc1cc(-c2nc(SCc3ccc(C)cc3)[nH]c(=O)c2C#N)ccc1OCc1ccccc1	105% (inactive)
IP(CCCCCCCCCCSc1n(Cc2ccc3ccccc3c2)c(-c2ccccc2)c(-c2ccccc2)[n+]1Cc1ccc2ccccc2c1)(c1ccccc1)(c1ccccc1)c1ccccc1	-61.2% (active)
CN(C)c1ncc(/C=C2\SC(=S)N(Cc3ccccc3Cl)C2=O)s1	94.1% (inactive)
CNC(=O)c1cc(Oc2ccc3nc(NC(=O)c4cc(C)cc(C)c4)sc3c2)ccn1	53.6% (inactive)
Cc1cn(-c2cc(NC(=O)c3cncc(C#Cc4cnc5ccc(O[C@H]6CCOC6)nn45)c3)cc(C(F)(F)F)c2)cn1	57.7% (inactive)
COc1cc(/C=C/C(=O)c2ccc(N3CCN(C)CC3)cc2)ccc1F	73.6% (inactive)
CC(C)(C)n1nnnc1C(Nc1nccs1)c1cc2cccc3ccc4cccc1c4c32 (stereo not given)	106% (inactive)
COC1=C(c2ccccc2)C(=O)C(OC)=C(c2ccccc2)C1=O	98.9% (inactive)
COc1c([C@@H](CC(C)C)OC(C)=O)ccc2c1C(=O)OCc1cc(C)cc(O)c1O2	44.3% (inactive)
Cc1cn(-c2cc(NC(=O)c3cncc(C#Cc4cnc5ccc(OCCCS(C)(=O)=O)nn45)c3)cc(C(F)(F)F)c2)cn1	18% (inactive)
Brc1cccc(/C=N/Nc2nc(N/N=C/c3cccc(Br)c3)nc(N3CCOCC3)n2)c1	31.7% (inactive)
CS(=O)(=O)c1nccc(-c2c(-c3ccc(F)c(OCc4ccccc4)c3)nc3sccn23)n1	51.7% (inactive)
COc1ccc(Cn2cc3c(c2-c2cc(OC)c(OC)c(OC)c2)CCCc2cnoc2-3)cc1N	0.685% (active)
C=C1C(=O)O[C@@H]2C[C@@H](C)CCC(=O)[C@](C)(OC(C)=O)C[C@H](OC(=O)/C(C)=C\C)[C@@H]12	82.4% (inactive)
C#C[C@]1(O)CC[C@H]2[C@@H]3CC=C4c5sc(C6CCOCC6)nc5CC[C@]4(C)[C@H]3CC[C@@]21C	59.8% (inactive)
CCOC(=O)c1c(Nc2ccccc2)nn2c(-c3ccc(Br)cc3)ccnc12	88.6% (inactive)
